In PubChem BioAssay (NCATS):
Records with an inconclusive call do not appear. Entries that show only a call come without a potency. Active and inactive are the calls of the source. Calls come from the whole dose curve; as a rule, active = well fitted inhibition curve with a large enough effect; inconclusive = small, poorly fitted or top-dose-only effect; inactive = flat fitted curve, though single readings scatter.

tested on: CRL-7250; experiment: qHTS assay to identify novel small-molecules to repurpose for Merkel cell carcinoma treatment (AID 1296009); conditions: MCC and control cell lines, CellTiter-Glo viability, 72 h; series mostly up to 92 µM; note: nearly all actives have a fitted effect of over 60% in size
Outline: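 Cells were incubated with compound for 72 hr at 37 degree celsius before CellTiter-Glo addition. Luminescence was normalized with no-cell wells as full cytotoxicity and DMSO as baseline.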

Structure (SMILES) | Potency | outcome
NC(=O)c1cccc(-c2cc(O)cc(OC(=O)NC3CCCCC3)c2)c1 | inactive | –
Cc1ccc(Cc2c(C)nc3nc(SCC(=O)NCCN4CCNCC4)nn3c2C)cc1 | inactive | –
COc1c(OC2OC(CO)C(O)C(O)C2O)ccc(O)c1C(=O)OCc1ccccc1O[C@@H]1O[C@H](CO)[C@@H](O)[C@H](O)[C@H]1O (some centres undefined) | inactive | –
Cc1ccc([C@@H]2CC=C(C(=O)O)[C@H](c3ccc(C(C)(C)C)cc3)N2S(=O)(=O)c2ccc(C)cc2)cc1 | inactive | –
Fc1ccc(-c2nc(C3CCNCC3)sc2-c2ccnc(NC3CC3)n2)cc1 | inactive | –
COC(=O)C1=CO[C@@H](O[C@@H]2O[C@H](CO)[C@@H](O)[C@H](O)[C@H]2O)[C@@H]2[C@@H](CO)[C@@H](O)C(O)[C@H]12 (some centres undefined) | inactive | –
COC(=O)c1ccccc1O[C@@H]1O[C@H](CO)[C@@H](O)[C@H](O)[C@H]1O[C@@H]1O[C@@H](C)[C@H](O)[C@@H](O)[C@H]1O | inactive | –
CC1CCC2(OC1)OC1CC3C4CC=C5CC(O)CC(O[C@@H]6OC[C@@H](O)[C@H](O)[C@H]6O)C5(C)C4CCC3(C)C1(O)C2C (some centres undefined) | inactive | –
CC1(C)CCC2(C(=O)OC3OC(COC4OC(CO)C(O)C(O)C4O)C(O)C(O)C3O)CCC3(C)C(=CCC4C5(C)CCC(O)C(C)(C(=O)O)C5CCC43C)C2C1O (centres undefined) | – | inactive [at 9.27 µM]
